The record followed here is PubChem BioAssay (NCI).

Compounds without any hit were thinned out: in the full panel of roughly 79,000, 15% have a hit. A number with no mark means an inactive call. Calls of active or inactive are those of the source. Cut-off read from the data, not from the text of the source: active = growth inhibition above about 70%; inactive = the rest.

This experiment can be described thus: NCI Yeast Anticancer Drug Screen. Data for the CLN2oe strain (AID 163).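 Note: 0% = growth of vehicle-only control cultures.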 The note with it: S. cerevisiae CLN2oe strain, hits give high values. The method, then: Growth inhibition of yeast strains with defined genetic alterations is measured as a screen for potential anti-cancer activity. Selected strains with alterations in DNA damage repair or cell cycle control were exposed to compounds and growth inhibition was measured relative to vehicle treated controls. The strain used in this assay is CLN2oe

On to `BrC1C2CCC3OC3C12` (stereo not given), for which the growth inhibition reads like this: (at 1.2 µM) 2%; (at 3.7 µM) -3%; (at 11.0 µM) 53%; (at 33.0 µM) 99% (active); (at 100.0 µM) 99% (active).
As to `CCCCS(=O)(=O)Nc1ccc(Nc2c3ccccc3nc3ccccc23)c(OC)c1`, the growth inhibition reads like this: (at 1.2 µM) 10%; (at 3.7 µM) 3%; (at 11.0 µM) 6%; (at 33.0 µM) 72% (active); (at 100.0 µM) 91% (active).
As to `Cc1ccc(NC(=O)CCC(=O)C(C)C(=O)c2ccccc2)c(C)c1` (stereo not given), the growth inhibition reads like this: (at 1.2 µM) -1%; (at 3.7 µM) 1%; (at 11.0 µM) 5%; (at 33.0 µM) 1%; (at 100.0 µM) 0%.
Regarding `O=c1c2ccccc2nc(-c2cccc([N+](=O)[O-])c2)n1O`, the growth inhibition by setting is: (at 1.2 µM) 6%; (at 3.7 µM) 15%; (at 11.0 µM) 33%; (at 33.0 µM) 46%; (at 100.0 µM) 51%.
Regarding `C=C(C(=O)OC)N1C(=O)CC(C)C1=O` (stereo not given), the growth inhibition (at 1.2 µM) is -3%; the growth inhibition (at 3.7 µM) is 11%; the growth inhibition (at 11.0 µM) is 10%; the growth inhibition (at 33.0 µM) is 14%; the growth inhibition (at 100.0 µM) is 38%.
Turning to `O=C(O)C(=Cc1ccc(-c2ccccc2)cc1)C(=O)O`, the growth inhibition runs as follows: (at 1.2 µM) 5%; (at 3.7 µM) 7%; (at 11.0 µM) 22%; (at 33.0 µM) 56%; (at 100.0 µM) 88% (active).
For the molecule `O=C1CSC(c2ccccc2)N1c1ccc(-c2ccc(-n3c(-c4ccccc4)nc4ccccc4c3=O)cc2)cc1` (stereo not given), the growth inhibition is 5% (at 1.2 µM); 3% (at 3.7 µM); 6% (at 11.0 µM); 6% (at 33.0 µM); 10% (at 100.0 µM).
Regarding `O=S(=O)(c1cccc(C(F)(F)F)c1)N1c2ccccc2-n2cccc2C1c1cccnc1` (stereo not given), the growth inhibition is -16% (at 1.2 µM); -19% (at 3.7 µM); 74% (active) (at 11.0 µM); 94% (active) (at 33.0 µM); 90% (active) (at 100.0 µM).
